FLuc counter – counter-screen for miR-21 project: firefly luciferase inhibitors or activators | AID 588342 | Potency, µM (titrated, usually from 57.5 µM), usual class: inhibitors | 6.9% of 360,000 active | purified FLuc, Km substrates, luminescence inhibition; also: nearly all actives have a fitted effect of over 55% in size
Target sequence (P08659 whole entry, looked up): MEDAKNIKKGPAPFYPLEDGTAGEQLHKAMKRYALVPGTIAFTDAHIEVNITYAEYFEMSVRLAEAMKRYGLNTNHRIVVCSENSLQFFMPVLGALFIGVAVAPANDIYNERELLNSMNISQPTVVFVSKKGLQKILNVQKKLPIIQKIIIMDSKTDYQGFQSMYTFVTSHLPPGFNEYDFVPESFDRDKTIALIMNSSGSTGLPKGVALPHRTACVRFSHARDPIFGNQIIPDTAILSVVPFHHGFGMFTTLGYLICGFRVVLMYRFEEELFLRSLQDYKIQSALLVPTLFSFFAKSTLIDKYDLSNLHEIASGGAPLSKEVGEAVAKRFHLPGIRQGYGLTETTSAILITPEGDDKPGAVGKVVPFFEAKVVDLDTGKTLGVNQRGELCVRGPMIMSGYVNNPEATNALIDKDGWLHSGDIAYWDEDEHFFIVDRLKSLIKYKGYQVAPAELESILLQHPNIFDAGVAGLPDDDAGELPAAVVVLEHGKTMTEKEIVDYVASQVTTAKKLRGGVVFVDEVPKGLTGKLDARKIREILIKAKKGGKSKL
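Purified P. pyralis luciferase (10nM final) with 10uM D-luciferin and 10uM ATP (Km levels) in 50mM Tris acetate pH 7.5, 10mM Mg acetate, 0.01% Tween-20, 0.05% BSA; qHTS 6-point titration, ~60 µM downward; luminescence read.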
NPC1 prom act – NPC1 promoter activation; Huh7 NPC1 promoter luciferase reporter, 24 h; Potency, µM (top dose mostly 9.22 µM), most hits filed as activators; 2.4% of 320,000 active; also: nearly all actives have a fitted effect of over 60% in size
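In 1536-well qHTS, Huh7 cells harboring an NPC1 promoter–luciferase construct received compound for 24 h; activation was quantified by luminescence following luciferase reagent addition.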
Rab9 prom act – activates the Rab9 promoter. Huh7 Rab9 promoter-luciferase reporter, luminescence, 24 h. Potency, µM (series often up to 9.22 µM), usual class: activators. 2.8% of 320,000 active; also: nearly all actives have a fitted effect of over 60% in size
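Luminescence from Amplite-detected luciferase (10 minutes, ambient) reports Rab9 promoter activation. Before that, stable Rab9-luciferase Huh7 cells (1500/well, reduced-serum OP-MEM I plus 10% FBS) were exposed to compound for 24 hours at 37C.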
ELG1 genotox – induces genotoxicity in HEK293T cells with luciferase-tagged ELG1; HEK293T ELG1-luciferase reporter, luminescence, 16 h; Potency, µM (doses to about 46 µM), usual class: activators; 1.3% of 330,000 active; also: nearly all actives have a fitted effect of over 60% in size
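HEK293T cells expressing luciferase-tagged ELG1 were treated with compound or DMSO for 16 hr at 37°C. Luciferase activity was then read after 30 min with ONE-Glo at room temperature; rising signal flags genetic stress.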
SMN2 splice enh – increases expression of the SMN2 splice variant; HEK293 SMN2-luciferase splicing reporter, luminescence, 30-36 h; Potency, µM (highest dose often 46.1 µM), hits mostly activators; 2.8% of 210,000 active; also: nearly all actives have a fitted effect of over 55% in size
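qHTS luciferase splicing reporter: luminescence rises when SMN2 exon 7 is included in transfected HEK293 cells. Compound exposure lasted 30-36 h at 37C, with 4.5 mM final sodium butyrate as control, followed by a ONE-Glo read.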
Each line names hits and unclear results; the compound was inactive in the other large screens. The list is not random: actives were taken first. Their share in the collection is about 7.5%. Calls follow the shape of the dose curve; as a rule, active = well fitted curve in the direction sought with a large enough effect; inconclusive = small, poorly fitted or top-dose-only effect, or another doubt; inactive = no such curve, though single readings can be large; an effect the other way counts as inactive or inconclusive.

Cc1ccc(C)c(NC(=O)CSc2ncc(S(=O)(=O)c3ccc(C)c(Cl)c3)c(=O)[nH]2)c1	FLuc counter 11µM (no result: NPC1 prom act, Rab9 prom act, ELG1 genotox, SMN2 splice enh)
O=C(O)CCC(=O)Nc1ccc(-c2nc3ccc(C(=O)c4ccccc4)cc3[nH]2)cc1	FLuc counter 11µM (no result: SMN2 splice enh)
O=C(c1cc(-c2ccc3c(c2)OCO3)on1)N1CCN(c2ccc(F)cc2)CC1	FLuc counter 15µM
Cc1ccc(CNS(=O)(=O)c2c(C(=O)N3CCC(C)CC3)c(C)n(C)c2C)cc1	none (no result: NPC1 prom act, Rab9 prom act, ELG1 genotox, SMN2 splice enh)
Cc1cc(-c2ccc(S(=O)(=O)N3CCN(c4cccc(C)c4C)CC3)s2)on1	none (no result: SMN2 splice enh)
Cc1ccc(S(=O)(=O)N[C@H](C(=O)OCC(=O)NC(=O)Nc2ccc3c(c2)OCCO3)C(C)C)cc1	FLuc counter inconclusive
Cc1ccn2c(C(=O)N/N=C/c3ccc(CNC(=O)C(=O)Nc4ccc(C)c(C)c4)o3)c(C)nc2c1	FLuc counter 6.75µM
Cc1ccc(CNc2ccc3c(c2)ncn3C(C)(C)C)cc1	FLuc counter 9.5µM, NPC1 prom act 1.8µM, Rab9 prom act 4µM, ELG1 genotox inconclusive, SMN2 splice enh 10µM
CCn1cc(SCC(=O)Nc2cc(C)on2)c2ccccc21	none
O=C(COc1ccc(Br)cc1Br)NC1CCCC1	FLuc counter 17µM
COc1ccc(/C=C/C(=O)Nc2nc(-c3cccs3)ns2)cc1OC	none (no result: NPC1 prom act, Rab9 prom act, ELG1 genotox, SMN2 splice enh)
COc1ccc(-c2noc(-c3cccc(OC)c3OC)n2)cc1	FLuc counter 2.4µM, SMN2 splice enh 13µM (no result: NPC1 prom act, Rab9 prom act, ELG1 genotox)
Cc1ccc(NC(=O)C2CCCN(c3ncccn3)C2)cc1C (stereo not given)	FLuc counter 17µM, NPC1 prom act inconclusive, Rab9 prom act inconclusive, ELG1 genotox inconclusive (no result: SMN2 splice enh)
Cc1ccc2cccc(NC(=O)C(C)(C)Oc3ccc(Br)cc3)c2n1	none (no result: NPC1 prom act, Rab9 prom act, ELG1 genotox)
Cc1nc(N2CCCCC2)c2sc(=S)n(C)c2n1	ELG1 genotox 21µM
COc1ccc([N+](=O)[O-])cc1NC(=O)c1csc(C)c1	FLuc counter 2.7µM (no result: SMN2 splice enh)
COc1ccc(CCNC(=O)Cn2cc(C(=O)c3ccc(Cl)cc3)c(=O)c3ccc(C)nc32)cc1OC	none (no result: NPC1 prom act, Rab9 prom act, ELG1 genotox, SMN2 splice enh)
CN(CC(=O)Nc1ccc(F)cc1)C(=O)COC(=O)c1ccc(-c2ccccc2)cc1	none (no result: SMN2 splice enh)
Clc1cccc(-c2nnc(-c3ccno3)o2)c1	none (no result: SMN2 splice enh)
Cc1ccc(C)c(OCCC(=O)NCCc2ccc(F)cc2)c1	none (no result: SMN2 splice enh)
CC(OC(=O)c1cc2c(s1)CCCCC2)C(=O)NC(N)=O (stereo not given)	FLuc counter 23.9µM
Cc1ccc(/C=N/NC(=O)c2cc(-c3cccnc3)nc3ccccc23)cc1	ELG1 genotox inconclusive
COc1ccc(CC(=O)Nc2cccc(C(=O)Nc3ccccc3C(=O)O)c2)cc1OC	FLuc counter 16.9µM
Cc1nc(COC(=O)c2ccc(CO)cc2)cs1	none
COc1ccc(CN2CCNC(=O)C2CC(=O)N(C)Cc2nonc2C)c(F)c1 (stereo not given)	none (no result: SMN2 splice enh)
CCc1ccc(-c2nc(SCC(=O)N(CCOC)c3c(N)n(Cc4ccccc4)c(=O)[nH]c3=O)n[nH]2)cc1	FLuc counter 2.69µM (no result: SMN2 splice enh)
COC(C(=O)NNC(=O)CCc1ccccc1)c1ccccc1 (stereo not given)	none
Cc1ccc(N=Nc2c(N)n[nH]c2N)cc1	FLuc counter 15µM, NPC1 prom act inconclusive, ELG1 genotox inconclusive (no result: SMN2 splice enh)
CC(=O)N/C(N)=N/c1nc2cc(C)ccc2o1	FLuc counter 5.4µM, NPC1 prom act 1.4µM, Rab9 prom act 0.79µM, ELG1 genotox 9.2µM (no result: SMN2 splice enh)
O=C(Nc1ccc(F)cc1F)C1CCN(S(=O)(=O)c2ccc3[nH]c(=O)ccc3c2)CC1	none (no result: NPC1 prom act, Rab9 prom act, ELG1 genotox, SMN2 splice enh)
CN1CCC(=O)N([C@H](CSc2ccc(Br)cc2)c2ccccc2)CC1	FLuc counter 17µM, NPC1 prom act inconclusive, Rab9 prom act inconclusive, ELG1 genotox inconclusive (no result: SMN2 splice enh)
O=C1/C(=C/c2ccccc2)Nc2ccccc21	FLuc counter 4.3µM
NC(=O)C1CCN(C(=O)Cn2c(-c3cccs3)cc3ccccc32)CC1	none (no result: NPC1 prom act, Rab9 prom act, ELG1 genotox, SMN2 splice enh)

Bioassay records deposited in PubChem BioAssay by National Center for Advancing Translational Sciences (NCATS).
